SMILES strings stand for the structures. This is part of a sample that, as a whole, favours compounds with a hit. Of some 83,000 tested, about 20% had one in any assay.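 Step 1: grow cells in 96-well plates. Step 2: add test compound at a single concentration. Step 3: incubate 48 h. Step 4: record percent growth.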 Values without a mark were called inactive. The source made the active and inactive calls. Rule for the calls: active = growth percent below 10; inactive = the rest.

Experiment in all cases: NCI-60 one-dose screen, 48 h (100 = growth as untreated, 0 = no growth, -100 = all killed)
Common to all, as to settings: 10 µM

Test [1] relates to HCT-15 colon.
In test [2] the test system is HT29 colon.
Test [3] has as its system SNB-75 CNS.
Test [4] deals with SNB-19 CNS.
The test system of test [5] is U251 CNS.
In test [6] the test system is PC-3 prostate.
The test system of test [7] is SK-MEL-5 melanoma.
In test [8] the test system is UACC-62 melanoma.
Test [9] concerns LOX IMVI melanoma.
Test [10] concerns SK-MEL-28 melanoma.

On to `COc1cc2ncnc(NC3CCC(O)CC3)c2cc1OC` (stereo not given), for which the growth in test [1] is 101%; in [2], 90%; in [3], 91.9%; in [4] it was 97.4%; in test [5], 90.2%; in test [6], 87.7%. Also, the growth in [7] was 98.6%; in test [8], 97.1%; in [9] it was 95.3%; in test [10] it was 108%.

On to `CC(=O)Nc1ccc(CC[C@H]2CCC/C=C/[C@@H]3C[C@H](O)C[C@H]3[C@H](O)/C=C/C(=O)O2)cc1`, for which the growth in [1] is 9.69% (active); in test [2], -26.2% (active); in [3], 30.3%; in test [4] it was 25.9%; in [5], 15.2%; in test [6] it was 18.9%. Moreover, the growth is -88.6% (active) in test [7], 18.7% in [8], -64.9% (active) in [9] and 6.75% (active) in test [10].

For the compound `CSc1nc(S(C)(=O)=O)nc2[nH]c(=O)[nH]c12`, the growth was 94.9% in test [1]; 99.5% in test [2]; 97% in test [3]; 99.8% in test [4]; 105% in test [5]; 106% in test [6]. The growth was 103% in test [7], 98.9% in test [8], 108% in test [9] and 126% in [10].

As to `COc1cc(-c2nn(-c3cccc(NC(=O)NCCNC(=O)c4cccc(C(F)(F)F)c4)c3)cc2-c2ccncc2)ccc1Cl`, the growth in test [1] was 53.2%; in test [2], 21.1%; in test [3], 16.5%; in test [4], 53.5%; in [5], 28.4%; in test [6], 17.6%. In addition, the growth in [7] is 7.16% (active); in [8] it was 50.7%; in [9], 31.7%; in test [10] it was 57.6%.

`C=CCSC(CC)(CC)C(=O)NC`: the growth in [1] is 101%; in [2], 87%; in [3], 89.5%; in [4], 102%; in test [5] it was 101%; in test [6] it was 101%. In addition, the growth in [7] is 103%; in test [8] it was 103%; in test [9], 100%; in test [10], 110%.

On to `CNS(=O)(=O)Oc1ccc(-c2ccc3occc3c2)cc1`, for which the growth in test [1] is 92.8%; in test [2], 99.1%; in [3] it was 106%; in [4], 101%; in [5], 94.1%; in test [6], 90.6%. The growth in test [7] was 101%; in test [8], 87.3%; in test [9], 96.4%; in [10], 94.4%.

For the compound `Nc1nc(-c2ccc(Cl)cc2)cc(-c2cc3ccccc3oc2=O)n1`, the growth is 102% in test [1]; 93.5% in test [2]; 68.4% in test [3]; 94% in test [4]; 99.4% in [5]; 97.8% in test [6]. The growth is 91.2% in test [7], 92.5% in test [8], 92.8% in [9] and 110% in test [10].

Consider `CCCCN(CCCC)C(=O)[C@H](CC)[C@@H]1CC[C@@H](C)[C@@H]([C@H](C)[C@@H](O)[C@@H](C)C(=O)[C@H](CC)C2O[C@]3(C=C[C@@H](O)[C@]4(CC[C@@](C)([C@H]5CC[C@](O)(CC)[C@H](C)O5)O4)O3)[C@H](C)C[C@@H]2C)O1` (stereo not given in full), for which the growth is -5.99% (active) in [1]; 7.79% (active) in [2]; -12.4% (active) in [3]; 15.3% in [4]; 13.9% in test [5]; 4.26% (active) in [6]. The growth in [7] was -92% (active); in test [8], 12.2%; in [9] it was 2.12% (active); in test [10], 39.8%.

Regarding `Cc1cc(Cl)ccc1Nc1nc(C(F)(F)F)ccc1C(=O)N/N=C/c1c(Cl)cccc1Cl`, the growth in test [1] is 9.11% (active); in [2], 3.29% (active); in [3], -16.4% (active); in test [4], 13.5%; in test [5], -1.74% (active); in test [6], -13.7% (active). Further, the growth is -85.4% (active) in test [7], -12.9% (active) in test [8], 10% in test [9] and 24.7% in test [10].

Take `COc1ccc(Nc2cnc3cc(NS(=O)(=O)c4ccc(C)cc4)ccc3n2)cc1`: the growth in [1] is 59.8%; in test [2], 45.1%; in [3], 61.7%; in test [4], 83%; in [5] it was 77.9%; in test [6], 101%. Also, the growth is 77.4% in test [7], 65.3% in test [8], 87% in [9] and 81.1% in [10].

Regarding `CC(C)(C)OC(=O)N1CCc2c(sc3ncnc(N/N=C/c4ccccc4Br)c23)C1`, the growth in test [1] is 25.5%; in test [2], 77.2%; in test [3], 74.5%; in test [4], 93.1%; in test [5] it was 74.9%; in test [6], 48.1%. Further, the growth is 66.6% in test [7], 60.1% in test [8], 55.5% in [9] and 81.9% in test [10].

`Nc1nccc(OCCO)n1`: the growth in test [1] is 98.4%; in test [2] it was 88.3%; in [3], 89.5%; in test [4] it was 101%; in test [5], 107%; in test [6], 103%. For the same compound, the growth was 99.2% in [7], 106% in test [8], 97.5% in test [9] and 112% in [10].

`COc1ccc2c(c1)OC(N)=C(C#N)C2c1cc(OC)c(OC)c(OC)c1` (stereo not given): the growth in [1] was 14.2%; in test [2], 0.78% (active); in test [3], 44.7%; in [4], 44.7%; in test [5], 6.72% (active); in [6], 19.7%. Besides, the growth in [7] is -46.2% (active); in test [8] it was 39%; in [9] it was 12.7%; in [10], 62.7%.
